{"source": "PubChem BioAssay (NCATS)", "note": "Several values for one entry are separate records, joined by “and”; a condition that tells them apart may be missing. Equal values may be shown once. Inconclusive results are not listed. Where a structure was tested more than once in an assay, its records may differ in their call. Activity calls are given as the source filed them. Unless noted, calls come from the whole dose curve; as a rule, active = well fitted curve in the direction sought with a large enough effect; inconclusive = small, poorly fitted or top-dose-only effect, or another doubt; inactive = no such curve, though single readings can be large; an effect the other way counts as inactive or inconclusive.", "data": [{"test_system": "not listed separately", "assay": "Primary qHTS to identify inhibitors of SARS-CoV-2 cell entry (AID 1645846; calls by dose curve; note: nearly all actives have a fitted effect of over 45% in size)", "conditions": "SARS-CoV-2 pseudovirus cell entry assay, luminescence; activity change, negative = inhibition: at 57.1 µM (top of the series) unless noted; series mostly up to 57.1 µM", "method_in_brief": "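HEK293 cells stably expressing human ACE2, pre-treated 1 h with compound, then infected with MLV particles pseudotyped with Wuhan-Hu-1 spike (C-terminal 19-aa truncation). Luciferase luminescence after 48 h at 37 °C, normalised to spike PP and bald PP.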", "units": {"activity change, negative = inhibition": "%"}, "values": [{"smiles": "CCN(CC)C(=O)c1ccc(C2=CC3(CCNCC3)Oc3cccc(O)c32)cc1", "activity change, negative = inhibition": -22.9}, {"smiles": "C[C@]12CC[C@H]3[C@@H](CCC4=CC(=O)CC[C@@]43C)[C@H]1CC[C@H]2OC(=O)CCC1CCCC1", "activity change, negative = inhibition": -3.52}, {"smiles": "CN[C@@H]1Cc2cccc3[nH]c(=O)n(c23)C1", "activity change, negative = inhibition": 4.06}, {"smiles": "CN(C)NC(=O)CCC(=O)O", "activity change, negative = inhibition": -24.7}, {"smiles": "C[C@]12CC[C@@H]3[C@@H](CCC4=CC(=O)CC[C@@H]43)[C@@H]1CC[C@@H]2OC(=O)CCc1ccccc1", "activity change, negative = inhibition": -12.2}, {"smiles": "CCNC(=O)CC1N=C(c2ccc(Cl)cc2)c2cc(OC)ccc2-n2c(C)nnc21", "note": "(stereo not drawn)", "activity change, negative = inhibition": -16.5}, {"smiles": "Cc1ccccc1-n1c(Cn2cnc3c(N)ncnc32)nc2cccc(C)c2c1=O", "Potency": "inactive"}, {"smiles": "O=C(Oc1ccc([N+](=O)[O-])cc1)N1CCC(C(O)(c2ccc3c(c2)OCO3)c2ccc3c(c2)OCO3)CC1", "activity change, negative = inhibition": -17.3}, {"smiles": "CCOC(=O)c1c(C(C#N)=CN)c2ccc(Cl)c(Cl)c2n1C", "activity change, negative = inhibition": -10.2}, {"smiles": "O=c1cccc2n1CC1CNC[C@H]2C1", "activity change, negative = inhibition": -15.2}, {"smiles": "CC(C)[C@]12O[C@H]1[C@@H]1O[C@]13[C@]1(O[C@H]1C[C@H]1C4=C(CC[C@@]13C)C(=O)OC4)[C@@H]2O", "activity change, negative = inhibition": -93.7}, {"smiles": "CC[C@@]1(O)C(=O)OCc2c1cc1n(c2=O)Cc2cc3ccccc3nc2-1", "activity change, negative = inhibition": -94.8}, {"smiles": "CCOP(=O)(OCC)C(C)NC(=O)N(CCCl)N=O", "note": "(stereo not drawn)", "Potency": "inactive", "activity change, negative = inhibition": -18.4}, {"smiles": "O=S(=O)(F)Cc1ccccc1", "activity change, negative = inhibition": -1.91}, {"smiles": "O=C(N[C@H]1CN2CCC1CC2)c1ccc(Cl)cc1", "activity change, negative = inhibition": 4.38}, {"smiles": "COc1ccc(C(=O)c2c(C)n(CCN3CCOCC3)c3cc(I)ccc23)cc1", "activity change, negative = inhibition": -80.5}, {"smiles": "COc1ccc2c(c[n+](C)c3c4cc5c(cc4ccc23)OCO5)c1OC", "activity change, negative = inhibition": -96.4}, {"smiles": "C[C@](O)(COc1ccc(C#N)cc1)C(=O)Nc1ccc(C#N)c(C(F)(F)F)c1", "activity change, negative = inhibition": -12.9}, {"smiles": "C#CC1(O)CCC2C3CCC4=CC(=O)CCC4(C)C3CCC21C", "note": "(stereo not drawn)", "activity change, negative = inhibition": -0.771}, {"smiles": "COC(=O)[C@@H](N)CCCN=C(N)N[N+](=O)[O-]", "activity change, negative = inhibition": -1.1}, {"smiles": "CCCC[N+]1(C)[C@H]2CC(OC(=O)[C@H](CO)c3ccccc3)C[C@H]1[C@H]1O[C@H]12", "note": "(stereo partly drawn)", "activity change, negative = inhibition": -13.1}, {"smiles": "CCCCCC[C@H]1C(=O)O[C@H](C)[C@H](NC(=O)c2cccc(NC=O)c2O)C(=O)O[C@@H](C)[C@@H]1OC(=O)CC(C)C", "activity change, negative = inhibition": -94.1}, {"smiles": "CN1[C@H]2CC(O)C[C@H]1[C@H]1O[C@H]12", "note": "(stereo partly drawn)", "activity change, negative = inhibition": 0.905}, {"smiles": "CC(C)[C@H]1C(=O)N[C@H](CO)Cc2c[nH]c3cccc(c23)N1C", "Potency": "inactive"}, {"smiles": "CCN1C[C@]2(OC(=O)c3ccccc3NC(C)=O)CC[C@H](OC)[C@@]34[C@H]5CC6[C@@H](OC)C[C@](O)(C(C[C@@H]23)[C@@H]14)[C@@]5(O)[C@@H]6OC", "activity change, negative = inhibition": 1.38}, {"smiles": "O=S(=O)(CC1CS1)c1ccc(Oc2ccccc2)cc1", "note": "(stereo not drawn)", "Potency": "inactive"}]}, {"molecular_target": "Papain (Carica papaya) (UniProt P00784)", "sequence (P00784 whole entry, looked up)": "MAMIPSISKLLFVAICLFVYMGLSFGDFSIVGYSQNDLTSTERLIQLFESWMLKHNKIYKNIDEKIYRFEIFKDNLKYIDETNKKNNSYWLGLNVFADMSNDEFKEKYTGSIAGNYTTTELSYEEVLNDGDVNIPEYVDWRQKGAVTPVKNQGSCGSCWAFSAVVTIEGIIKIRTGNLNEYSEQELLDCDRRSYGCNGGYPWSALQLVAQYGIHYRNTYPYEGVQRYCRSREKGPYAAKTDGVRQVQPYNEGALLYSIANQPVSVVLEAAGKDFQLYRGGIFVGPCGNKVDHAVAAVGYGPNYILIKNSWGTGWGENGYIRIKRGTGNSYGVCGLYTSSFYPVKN", "assay": "Primary qHTS assay for inhibitors of the protease papain (AID 1645873);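 note: papain turnover of Z-FR-AMC read as the AMC fluorescence gain over 10 min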; note: potency is the fitted concentration of half-maximal effect; for activity change, negative = inhibition: % is set by controls: 0 for no effect and ±100 for the full control effect", "conditions": "papain Z-FR-AMC cleavage, AMC fluorescence; series mostly up to 49.8 µM", "values": [{"smiles": "C[C@@H]1O[C@H](C[N+](C)(C)C)C[C@H]1O", "Potency": "inactive"}, {"smiles": "CC(C)NC(C)Cc1ccc(I)cc1", "note": "(stereo not drawn)", "Potency": "inactive"}, {"smiles": "CCCN1CCO[C@@H]2c3cc(O)ccc3OC[C@H]21", "Potency": "inactive"}, {"smiles": "CC[C@@]1(O)C(=O)OCc2c1cc1n(c2=O)Cc2cc3ccccc3nc2-1", "Potency": "3.98 µM (active)"}, {"smiles": "O=C(N[C@H]1CN2CCC1CC2)c1ccc(Cl)cc1", "Potency": "inactive"}, {"smiles": "COc1ccc2c(c[n+](C)c3c4cc5c(cc4ccc23)OCO5)c1OC", "Potency": "inactive"}, {"smiles": "NC1CC1c1ccccc1", "note": "(stereo not drawn)", "Potency": "inactive"}, {"smiles": "NCCc1c[nH]c2ccccc12", "Potency": "inactive"}]}, {"test_system": "not listed separately", "assay": "Primary qHTS for inhibitors of nuclear receptor binding SET domain protein 2 (NSD2) in an isogenic RCH-ACV NSD2 p.E1099K mutant (9B) (AID 1645876); note: nearly all actives have a fitted effect of over 70% in size; note: potency is the fitted concentration of half-maximal effect", "conditions": "RCH-ACV NSD2 E1099K (9B) viability, CellTiter-Glo, 72 h; series mostly up to 44.9 µM", "values": [{"smiles": "C[C@]12CC[C@H]3[C@@H](CCC4=CC(=O)CC[C@@]43C)[C@H]1CC[C@H]2OC(=O)CCC1CCCC1", "Potency": "inactive"}, {"smiles": "CN[C@@H]1Cc2cccc3[nH]c(=O)n(c23)C1", "Potency": "inactive"}, {"smiles": "O=C1C=CC[C@@H]2[C@H]3CCCN4CCC[C@@H](CN12)[C@@H]34", "Potency": "inactive"}, {"smiles": "CN(C)NC(=O)CCC(=O)O", "Potency": "inactive"}, {"smiles": "C[C@]12CC[C@@H]3[C@@H](CCC4=CC(=O)CC[C@@H]43)[C@@H]1CC[C@@H]2OC(=O)CCc1ccccc1", "Potency": "inactive"}, {"smiles": "CCNC(=O)CC1N=C(c2ccc(Cl)cc2)c2cc(OC)ccc2-n2c(C)nnc21", "note": "(stereo not drawn)", "Potency": "9.34 µM (active) and inactive and 515 nM (active)"}, {"smiles": "O=S(=O)(c1ccc(Cl)cc1)c1ccc(Cl)cc1", "Potency": "inactive"}, {"smiles": "CCCN1CCO[C@@H]2c3cc(O)ccc3OC[C@H]21", "Potency": "inactive"}, {"smiles": "O=C(Oc1ccc([N+](=O)[O-])cc1)N1CCC(C(O)(c2ccc3c(c2)OCO3)c2ccc3c(c2)OCO3)CC1", "Potency": "inactive"}, {"smiles": "CCNC(=O)C[C@@H]1N=C(c2ccc(Cl)cc2)c2cc(OC)ccc2-n2c(C)nnc21", "Potency": "459 nM (active) and 590 nM (active)"}, {"smiles": "O=c1cccc2n1CC1CNC[C@H]2C1", "Potency": "inactive"}, {"smiles": "CC(C)[C@]12O[C@H]1[C@@H]1O[C@]13[C@]1(O[C@H]1C[C@H]1C4=C(CC[C@@]13C)C(=O)OC4)[C@@H]2O", "Potency": "18.3 nM (active) and 23.5 nM (active)"}, {"smiles": "CC[C@@]1(O)C(=O)OCc2c1cc1n(c2=O)Cc2cc3ccccc3nc2-1", "Potency": "0.0148 µM (active)"}, {"smiles": "CCOP(=O)(OCC)C(C)NC(=O)N(CCCl)N=O", "note": "(stereo not drawn)", "Potency": "inactive"}, {"smiles": "O=S(=O)(F)Cc1ccccc1", "Potency": "inactive"}, {"smiles": "O=C(N[C@H]1CN2CCC1CC2)c1ccc(Cl)cc1", "Potency": "inactive"}, {"smiles": "COc1ccc(C(=O)c2c(C)n(CCN3CCOCC3)c3cc(I)ccc23)cc1", "Potency": "18.6 µM (active)"}, {"smiles": "COc1ccc2c(c[n+](C)c3c4cc5c(cc4ccc23)OCO5)c1OC", "Potency": "inactive"}, {"smiles": "C[C@](O)(COc1ccc(C#N)cc1)C(=O)Nc1ccc(C#N)c(C(F)(F)F)c1", "Potency": "20.9 µM (active)"}, {"smiles": "Clc1ccccc1C(c1ccccc1)(c1ccccc1)n1cccn1", "Potency": "inactive"}, {"smiles": "COc1cc([C@@H]2c3cc4c(cc3[C@@H](O)C3COC(=O)C32)OCO4)cc(OC)c1O", "note": "(stereo partly drawn)", "Potency": "0.417 µM (active)"}, {"smiles": "C#CC1(O)CCC2C3CCC4=CC(=O)CCC4(C)C3CCC21C", "note": "(stereo not drawn)", "Potency": "inactive"}, {"smiles": "COC(=O)[C@@H](N)CCCN=C(N)N[N+](=O)[O-]", "Potency": "inactive"}, {"smiles": "CC(C)Oc1cccc(NC(=O)c2ccccc2C(F)(F)F)c1", "Potency": "21.7 µM (active)"}, {"smiles": "CCCC[N+]1(C)[C@H]2CC(OC(=O)[C@H](CO)c3ccccc3)C[C@H]1[C@H]1O[C@H]12", "note": "(stereo partly drawn)", "Potency": "inactive"}, {"smiles": "CN1[C@H]2CC(O)C[C@H]1[C@H]1O[C@H]12", "note": "(stereo partly drawn)", "Potency": "inactive"}, {"smiles": "CCN1C[C@]2(OC(=O)c3ccccc3NC(C)=O)CC[C@H](OC)[C@@]34[C@H]5CC6[C@@H](OC)C[C@](O)(C(C[C@@H]23)[C@@H]14)[C@@]5(O)[C@@H]6OC", "Potency": "inactive"}, {"smiles": "O=S(=O)(CC1CS1)c1ccc(Oc2ccccc2)cc1", "note": "(stereo not drawn)", "Potency": "8.33 µM (active)"}]}]}
